Source: PubChem BioAssay (NCI)
Compounds without any hit were thinned out: in the full panel of roughly 83,000, 20% have a hit.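 Cell lines were cultured in 96-well plates, exposed to a single compound concentration, and assessed for percent growth 48 hours later.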 The source made the active and inactive calls. How the source made its calls: active means growth percent below 10; inactive means the rest.

tested on: OVCAR-4 ovarian; test: NCI-60 one-dose screen, 48 h (100 = growth as untreated, 0 = no growth, -100 = all killed); settings: 10 µM unless noted

Question: With `CCOC(=O)CCC(NC(=O)C(Cc1ccc(N(CCCl)CCCl)cc1)NC=O)C(=O)OCC` (stereo not given) as the compound, how does the growth read?
Answer: 61.4% (inactive)

Question: `COC(=O)[C@@H](C)C[C@H](Cc1ccccc1)NC(=O)c1nc([C@@H](C[C@H](C(C)C)N(C)C(=O)[C@@H](NC(=O)[C@H]2CCCCN2C)C(C)C)OC(C)=O)sc1C(C)C` was tested. Which growth did it give?
Answer: 41.6% (inactive)

Question: For `CCCC(C)C1(CC)C(=O)NC(=O)N(C)C1=O` (stereo not given), which growth is on record?
Answer: 108% (inactive)

Question: How did the growth turn out when `C=CCCCCCCCCC(=O)[O-].C=CCCCCCCCCC(=O)[O-].[Zn+2]` was run?
Answer: 115% (inactive)

Question: For `COc1ccc(C(O)(C(=O)O)c2ccc(OC)cc2)cc1`, which growth is on record?
Answer: 97.8% (inactive)

Question: `Nc1c(F)cc(-c2nc3cc(F)ccc3[se]2)cc1F` was tested. Which growth did it give?
Answer: 48.9% (inactive)

Question: With `CC(=O)O[C@@H]1CC[C@]2(C)[C@H]3CC[C@]4(C)C(=O)CC[C@H]4[C@@H]3C[C@@H]3SC(N)=N[C@@]32C1` as the compound, how does the growth read?
Answer: 84% (inactive)

Question: For `N#CC1(C#N)C(c2ccc(N(CCCl)CCCl)cc2)OC23CCCCC2C1(C#N)C(=N)O3` (stereo not given), which growth is on record?
Answer: 91.9% (inactive)

Question: With `CCCCNC(c1ccc(Cl)cc1)C(O)c1ccc(Cl)cc1` (stereo not given) as the compound, how does the growth read?
Answer: 65.9% (inactive)

Question: How did the growth turn out when `CCOC(=O)[C@@H](C)C[C@H](Cc1ccccc1)NC(=O)c1csc([C@@H](C[C@H](C(C)C)N(C)C(=O)[C@H](CC)NC(=O)[C@H]2CCCCN2C)OC(C)=O)n1` was run?
Answer: 37.4% (inactive)

Question: For `C[Se]C(=O)c1ccccc1OC(C)=O`, which growth is on record?
Answer: 85.3% (inactive)

Question: For `ClC1=C(Cl)C(Cl)(C2(Cl)C(Cl)=C(Cl)C(Cl)=C2Cl)C(Cl)=C1Cl`, which growth is on record?
Answer: -30.2% (active)

Question: For `CN[C@@]1(c2ccccc2Cl)CCCC[C@@H]1NCC1CCCO1` (stereo not given in full), which growth is on record?
Answer: 93.8% (inactive)

Question: Which growth does the source give for `COc1cc2c(cc1OCc1ccccc1)C(CC(C)C)=[N+](C)CC2` here?
Answer: 71.5% (inactive)

Question: With `CC(=O)O[C@H]1CC[C@H]2[C@@H]3CC=C4c5nc(-c6ccccc6)sc5CC[C@]4(C)[C@H]3CC[C@]12C` as the compound, how does the growth read?
Answer: 87.2% (inactive)

Question: Which growth does the source give for `N#CC1(c2ccccc2)CCN(Cc2ccccc2)CC1` here?
Answer: 113% (inactive)

Question: Which growth does the source give for `COc1ccc(/C=C\c2cc(OC)c(OC)c(OC)c2)cc1OCC(=O)Nc1nc2ccc(OC(F)(F)F)cc2s1` here?
Answer: 64.4% (inactive)

Question: How did the growth turn out when `CC(C)(C)C(=O)OCOP(=O)(NCc1ccccc1)C1CCCN(O)C1=O` (stereo not given) was run?
Answer: 19.9% (inactive)

Question: How did the growth turn out when `CC(=O)Nc1ccc(NC(=O)c2ccc([As](O)O)cc2)cc1` was run?
Answer: 103% (inactive)

Question: For `O[C@H](CN1CC1)[C@@H](O)CN1CC1`, which growth is on record?
Answer: 93.1% (inactive)

Question: For `Cc1cc(C)c(CBr)c(C)c1`, which growth is on record?
Answer: 127% (inactive)

Question: `CC12CCC3C(CCC4=CC(=O)CCC43CF)C1CCC2=O` (stereo not given) was tested. Which growth did it give?
Answer: 98.8% (inactive)

Question: With `C=C1[C@@H](C)[C@H]2[C@H](Cc3ccccc3)NC(=O)[C@]23[C@@H](O)/C=C/[C@@](C)(O)C(=O)[C@@H](C)C/C=C/[C@H]3[C@@H]1O` as the compound, how does the growth read?
Answer: 53.7% (inactive)

Question: How did the growth turn out when `NC(=O)C(Br)c1ccccc1` (stereo not given) was run?
Answer: 89.6% (inactive)

Question: `CCC(=O)Nc1ccc(Cl)c(Cl)c1` was tested. Which growth did it give?
Answer: 118% (inactive)

Question: With `CC[C@H](C)[C@@H]1OC(=O)C(C)(C)[C@H](O)[C@H](Cc2ccccc2)OC(=O)[C@H](C(C)C)OC(=O)[C@@H](NC(=O)c2cccc(NC=O)c2O)[C@@H](C)OC1=O` as the compound, how does the growth read?
Answer: 28.7% (inactive)

Question: With `NC(=S)c1cn(C2OC(CO)C(O)C2O)c2ncnc(N)c12` (stereo not given) as the compound, how does the growth read?
Answer: -7.48% (active)

Question: For `Nc1ncnc2n[nH]nc12`, which growth is on record?
Answer: 57.6% (inactive)

Question: `COc1cc(/C=C/[N+](=O)[O-])cc(OC)c1` was tested. Which growth did it give?
Answer: 47.6% (inactive)

Question: For `Clc1cccc(NCOOC2(OOCNc3cccc(Cl)c3)CCCCCC2)c1`, which growth is on record?
Answer: 97.4% (inactive)

Question: For `Brc1ccc2c(c1)c(-c1nc(-c3c[nH]c4ncccc34)cs1)cn2CCN1CCOCC1`, which growth is on record?
Answer: 57.3% (inactive)

Question: Which growth does the source give for `CC1=C(CCCNS(C)(=O)=O)C2=C(C)C3(CC3)[C@@](C)(O)C(=O)C2=C1` here?
Answer: -12.1% (active)

Question: How did the growth turn out when `CCN(CCO)C(Cc1ccccc1)c1ccccc1` (stereo not given) was run?
Answer: 102% (inactive)

Question: For `CCCCC1(CCC)C(=O)NC(=S)NC1=O`, which growth is on record?
Answer: 95.9% (inactive)

Question: Which growth does the source give for `CC[C@H](C)[C@H](NC(=O)[C@H]1CCCCN1C)C(=O)N(C)[C@H](CC(=O)c1nc(C(=O)N[C@@H](Cc2ccccc2)C[C@H](C)C(=O)O)cs1)C(C)C` here?
Answer: 106% (inactive)
